# Assay results published in the supplement of paper PMC5499739.
# Whole data set: some 16,000 sequences, median “Z-score” near -0.37, cut for the highest 2% near 3.1. The entries come from a sample that favours the highest values as a whole.
# Tested on: RBM10 RRM1-ZnF-RRM2 (GST-tagged construct)
# Assay: RNAcompete 7-mer binding Z-score; higher = stronger binding preference
# In short: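 GST-tagged RBM10 constructs (20 pmol) were mixed with a designed pool of 241 399 RNAs up to 41 nt (1.5 nmol), transcribed from microarray-derived DNA templates. Mixing was in 1 ml Hepes pH 7.8 buffer with KCl, NaCl, glycerol, DTT, BSA and glutathione Sepharose beads. Binding ran 30 min at 4°C, followed by four 2-min washes at 4°C, and bound RNA was identified by microarray hybridisation. Each heptamer motif received a one-sided Z-score for enrichment across probes containing it.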
row,Sequence,RNAcompete 7-mer binding Z-score
1,AAGGGGG,3.91
2,UAAGGAG,1.9
3,AAGGAAC,2.66
4,GCAAGGA,2.65
5,CGGGUUU,1.01
6,GUAGGGU,4.48
7,UGAGGGC,2.22
8,GAGCGGA,3.55
9,AAGUUUU,-0.329
10,AUCUCUG,-0.846
11,GUUGCCU,-0.613
12,GUCUAAC,-0.486
13,AGGGUAG,3.71
14,AGGGUGG,3.88
15,AUAGGUG,2.41
16,AAAGGUG,3.5
17,UACCCCG,-0.551
18,GUGGUAG,2.26
19,ACCAUUG,-0.584
20,GUGGGAG,3.99
21,UGGGGAC,2.28
22,AGCGCUG,-0.0889
23,GGGUUAG,4.04
24,CCGGAGG,0.876

row,Sequence,RNAcompete 7-mer binding Z-score
1,GUCCACU,-0.653
2,UACUCGC,-0.548
3,AGACAGG,1.72
4,CUAAUGC,-0.795
5,UGUAGGG,3.34
6,AAGGGGU,4.33
7,ACAGGGC,2.36
8,CACGUUA,-0.406
9,GGUAAUU,0.789
10,AACAUGC,-0.435
11,AGGGCGG,2.23
12,GGGGGUG,3.43
13,CUUCCAU,-0.799
14,AGAAGCU,-0.508
15,AGAGGGG,1.94
16,GAACGGC,0.84
17,UGAAGCG,0.581
18,GGGUGGU,4.19
19,AUUAUCG,-0.402
20,AACGGGU,3.25
21,UCUUCGG,-0.657
22,AGGUAAA,2.1
23,AUCUUGG,-0.311
24,CGGGUGA,2.55

row,Sequence,RNAcompete 7-mer binding Z-score
1,AAGGACA,3.12
2,GGAGGGC,3.27
3,AAUGGGC,2.92
4,AUGGAGU,2.24
5,GUUUUGU,0.024
6,AUGGAGA,2.59
7,CAGUACA,-0.0816
8,GGUUAGC,1.03
9,CAAUGCA,-0.362
10,UGGAGGG,4.26
11,AACUUUA,-0.679
12,AAGGUAA,3.65
13,GGUGAGG,4.3
14,UGAGCGG,2.06
15,GGGUAUC,2.16
16,UCGCGCA,-0.595
17,ACGACGA,-0.384
18,UGAAGGC,1.21
19,CGCUGGA,-0.027
20,AAAGGGC,2.89
21,AAGUGCG,0.698
22,UGGCGGU,1.54
23,UAAGGCU,0.224
24,CGGAAUG,1.33

row,Sequence,RNAcompete 7-mer binding Z-score
1,AAAUGGU,2.73
2,GAUGGUG,2.77
3,UGCGUGA,0.381
4,AAAAGGU,2.52
5,CGGGAAC,1.5
6,UGUGGAA,1.47
7,AGUAUGC,0.0204
8,AGGAUGC,0.887
9,GAUUGGC,0.927
10,GGCGAAA,1.35
11,GGUUGGU,1.94
12,CGGGAUA,1.44
13,AUGGGAG,3.64
14,UAACUAC,-0.551
15,AGUCGCA,-0.122
16,AGAAUGA,0.275
17,UCAAGCU,-0.621
18,UAAGCAU,-0.555
19,CAGGGGG,2.58
20,UUUGCAA,-0.602
21,CUGGUGG,1.22
